Laboratory results: PubChem BioAssay (NCATS)
Results filed as inconclusive are left out. A call without a number means that no potency is given here. The source made the active and inactive calls. Unless noted, calls come from the whole dose curve; as a rule, active = well fitted curve in the direction sought with a large enough effect; inconclusive = small, poorly fitted or top-dose-only effect, or another doubt; inactive = no such curve, though single readings can be large; an effect the other way counts as inactive or inconclusive.

Legend:
[1] = target: Ubiquitin carboxyl-terminal hydrolase 2 (Homo sapiens) (UniProt O75604); assay: qHTS Validation Assay for Inhibitors of Ubiquitin-specific Protease USP2a Using CHOP2 as the Reporter (AID 463106)
Procedure, shortened: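 USP2 core (10 nM final) was preincubated with compound 30 min at RT in pH 8.0 Tris/CaCl2/beta-ME/CHAPS buffer. Ub-CHOP2 and reporter substrate (25 nM final each) were then added, with fluorescence (Ex 485/Em 531) read after 60 min. Data were normalized to NEM full inhibition and fitted to concentration-response curves.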

[2] = target: Tumor susceptibility gene 101 protein (Homo sapiens) (UniProt Q99816); assay: qHTS Validation Assay for Iinhibitors of HIV-1 Budding by Blocking the Interaction of PTAP/TSG101 (AID 485342; calls by dose curve)
Procedure, shortened: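 Tsg101 binding domain (10 uM final) in pH 7.5 HEPES/NaCl/Tween 20/EDTA/TCEP buffer was mixed with pin-transferred compounds, then FITC-labeled PTAP peptide (50 nM final) was added; after 20 min at r.t., fluorescence polarization was read.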

[3] = qHTS Validation Assay to Find Inhibitors of Chronic Active B-Cell Receptor Signaling (AID 485345; active = well fitted curve in the direction sought with a large enough effect in the main read-out, with a control signal flat, not every such curve was filed as active; note: potency is the fitted concentration of half-maximal effect)
Procedure, shortened: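 TMD8 ABC-DLBCL cells stably carrying doxycycline-inducible IkappaBalpha–green luciferase fusion plus unfused red luciferase; compounds 46 uM to 3 nM, 4 h at 37C with doxycycline. Corrected green/red luminescence ratio normalized to 10 uM MG-132 and basal cell wells; curves fitted.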

[4] = target: Beta-2 adrenergic receptor (Homo sapiens) (UniProt P07550); assay: qHTS validation assay of beta-arrestin-biased ligands of beta2-adrenergic receptor (AID 485366)
Procedure, shortened: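 Luminescence from a tTA-responsive luciferase, induced when recombinant beta-arrestin is recruited to recombinant beta2-AR, served as the agonism signal. Cells were exposed to compound for 18 hr at 37 degrees C; titrations spanned up to 46 microM.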

[5] = Quantitative high throughput screen for delayed death inhibitors of the malarial parasite plastid, 48 hour incubation (AID 488752); note: nearly all actives have a fitted effect of over 65% in size; note: potency is the fitted concentration of half-maximal effect
Procedure, shortened: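 Readout is firefly luciferase luminescence from a reporter integrated into the parasite genome, with lower signal taken as inhibited growth. Infected red cells (0.1% parasitemia, 2% hematocrit final) are cultured with compound for one 48 h cycle at 37 C.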

[6] = target: Thioredoxin reductase 1, cytoplasmic (Rattus norvegicus) (UniProt O89049); assay: qHTS Assay for Substrates of Mammalian Selenoprotein Thioredoxin Reductase 1 (TrxR1) (AID 488772);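 note: NADPH fluorescence in the first read after selenite addition and not the 8 min delta; series mostly up to about 57 µM; a drop in NADPH fluorescence below the no-compound background marks a TrxR1 substrate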
Procedure, shortened: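 Quantitative HTS in Tris-HCl buffer at pH 7.5 with EDTA and Tween-20, using rat TrxR1, 400 uM NADPH and 400 uM selenite (final). A fall in initial NADPH fluorescence relative to background marked substrate behaviour.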

[7] = target: Thioredoxin reductase 1, cytoplasmic (Rattus norvegicus) (UniProt O89049); assay: qHTS Assay for Inhibitors of Mammalian Selenoprotein Thioredoxin Reductase 1 (TrxR1) (AID 488773); conditions: Potency: inhibition; note: nearly all actives have a fitted effect of over 40% in size; note: potency is the fitted concentration of half-maximal effect
Procedure, shortened: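 Steps: enzyme (90 nM) plus NADPH (400 uM final), 5 min at ~22 deg C; compound added, 15 min; selenite (400 uM final) added; fluorescence followed for 8 min. Concentration-response curves derived from the normalized delta values.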

[8] = target: ATP-dependent 6-phosphofructokinase (Trypanosoma brucei brucei) (UniProt O15648); assay: qHTS Validation Assay to Find Inhibitors of T. brucei phosphofructokinase (AID 485368); note: potency is the fitted concentration of half-maximal effect
Procedure, shortened: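 Activity was normalized between 1x (1.25 nM) PFK wells as no inhibition and enzyme-free wells as full inhibition, from luminescence after ADP-Glo detection of ADP made from 0.5 mM F6P and 0.1 mM ATP over 45 min.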

[9] = Quantitative high throughput screen for delayed death inhibitors of the malarial parasite plastid, 96 hour incubation (AID 488745); note: nearly all actives have a fitted effect of over 70% in size; note: potency is the fitted concentration of half-maximal effect
Procedure, shortened: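 Infected erythrocytes were added to compound in Albumax-supplemented RPMI 1640 at 0.1% parasitemia and 2% hematocrit (final), incubated 96 h at 37 C under 5% CO2, then luciferase reagent was added and luminescence measured.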

Sequence of Ubiquitin carboxyl-terminal hydrolase 2 (Homo sapiens) (O75604 whole entry, looked up): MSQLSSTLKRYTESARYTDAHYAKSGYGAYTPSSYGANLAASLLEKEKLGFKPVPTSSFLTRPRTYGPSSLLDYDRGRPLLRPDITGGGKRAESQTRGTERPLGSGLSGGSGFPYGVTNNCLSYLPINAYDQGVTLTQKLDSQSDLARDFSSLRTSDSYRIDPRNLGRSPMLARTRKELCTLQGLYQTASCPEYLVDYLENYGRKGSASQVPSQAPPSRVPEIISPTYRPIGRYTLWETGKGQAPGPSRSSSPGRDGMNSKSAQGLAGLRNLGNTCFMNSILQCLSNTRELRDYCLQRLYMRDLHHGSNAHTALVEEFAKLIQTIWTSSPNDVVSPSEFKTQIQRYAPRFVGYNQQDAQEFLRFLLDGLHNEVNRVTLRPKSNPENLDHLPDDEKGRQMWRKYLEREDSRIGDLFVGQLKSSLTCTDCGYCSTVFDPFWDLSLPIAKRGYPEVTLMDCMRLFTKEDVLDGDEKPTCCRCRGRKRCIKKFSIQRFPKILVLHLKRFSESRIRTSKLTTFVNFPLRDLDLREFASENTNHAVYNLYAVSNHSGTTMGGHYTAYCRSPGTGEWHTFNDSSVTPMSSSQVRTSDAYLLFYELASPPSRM
Sequence of Tumor susceptibility gene 101 protein (Homo sapiens) (Q99816 whole entry, looked up, the tested form may be a part): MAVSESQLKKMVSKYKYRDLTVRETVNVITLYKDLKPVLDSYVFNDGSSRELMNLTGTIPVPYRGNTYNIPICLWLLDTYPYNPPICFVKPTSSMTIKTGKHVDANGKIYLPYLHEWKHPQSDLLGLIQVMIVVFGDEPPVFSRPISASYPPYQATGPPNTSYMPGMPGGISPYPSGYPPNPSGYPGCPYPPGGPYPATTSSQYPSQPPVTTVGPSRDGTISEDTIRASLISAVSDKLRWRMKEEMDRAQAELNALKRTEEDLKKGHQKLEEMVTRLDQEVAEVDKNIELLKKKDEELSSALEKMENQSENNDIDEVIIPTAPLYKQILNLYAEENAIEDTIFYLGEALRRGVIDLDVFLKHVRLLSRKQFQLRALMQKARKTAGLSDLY
Sequence of Thioredoxin reductase 1, cytoplasmic (Rattus norvegicus) (O89049 whole entry, looked up): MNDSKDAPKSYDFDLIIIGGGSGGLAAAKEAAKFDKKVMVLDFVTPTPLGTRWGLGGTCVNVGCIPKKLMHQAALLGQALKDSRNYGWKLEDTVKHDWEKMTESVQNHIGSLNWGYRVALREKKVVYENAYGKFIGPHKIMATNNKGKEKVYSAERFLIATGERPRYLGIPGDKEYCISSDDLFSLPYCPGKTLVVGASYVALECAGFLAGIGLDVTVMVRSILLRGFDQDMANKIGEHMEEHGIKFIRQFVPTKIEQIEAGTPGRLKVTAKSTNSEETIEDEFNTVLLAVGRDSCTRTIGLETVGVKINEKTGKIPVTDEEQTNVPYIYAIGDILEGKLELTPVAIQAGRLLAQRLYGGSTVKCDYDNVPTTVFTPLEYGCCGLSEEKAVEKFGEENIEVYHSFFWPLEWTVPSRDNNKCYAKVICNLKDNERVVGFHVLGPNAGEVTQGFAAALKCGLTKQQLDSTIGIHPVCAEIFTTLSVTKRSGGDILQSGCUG
Sequence of Beta-2 adrenergic receptor (Homo sapiens) (P07550 whole entry, looked up): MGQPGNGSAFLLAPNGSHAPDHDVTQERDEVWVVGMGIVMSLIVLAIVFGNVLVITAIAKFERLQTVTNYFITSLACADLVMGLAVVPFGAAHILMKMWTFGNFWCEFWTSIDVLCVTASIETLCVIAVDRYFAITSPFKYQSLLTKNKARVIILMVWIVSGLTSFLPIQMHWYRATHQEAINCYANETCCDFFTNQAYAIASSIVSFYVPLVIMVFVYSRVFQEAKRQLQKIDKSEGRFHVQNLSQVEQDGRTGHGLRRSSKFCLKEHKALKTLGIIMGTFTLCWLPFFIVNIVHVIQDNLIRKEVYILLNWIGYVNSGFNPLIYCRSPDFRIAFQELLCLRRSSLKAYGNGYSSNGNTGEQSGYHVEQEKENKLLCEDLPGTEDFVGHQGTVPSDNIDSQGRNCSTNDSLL
Sequence of ATP-dependent 6-phosphofructokinase (Trypanosoma brucei brucei) (O15648 whole entry, looked up): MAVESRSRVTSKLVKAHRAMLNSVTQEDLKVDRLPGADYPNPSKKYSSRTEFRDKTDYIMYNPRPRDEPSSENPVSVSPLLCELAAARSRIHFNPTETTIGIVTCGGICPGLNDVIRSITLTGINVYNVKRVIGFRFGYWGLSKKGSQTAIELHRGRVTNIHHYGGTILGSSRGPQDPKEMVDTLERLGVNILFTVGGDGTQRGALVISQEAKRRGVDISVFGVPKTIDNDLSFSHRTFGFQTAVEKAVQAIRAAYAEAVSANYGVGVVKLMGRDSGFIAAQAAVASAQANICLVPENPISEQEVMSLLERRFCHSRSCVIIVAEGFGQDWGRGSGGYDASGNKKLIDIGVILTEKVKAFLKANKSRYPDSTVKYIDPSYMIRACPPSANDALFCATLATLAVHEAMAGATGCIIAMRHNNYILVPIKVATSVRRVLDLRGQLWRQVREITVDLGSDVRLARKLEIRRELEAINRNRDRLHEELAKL

Compound	Potency [1]	outcome [2]	Potency [3]	outcome [4]	Potency [5]	outcome [6]	Potency [7]	Potency [8]	Potency [9]
CN1CCC(c2c[nH]c3ccc(O)cc23)CC1	inactive	inactive	inactive	inactive	inactive	inactive	inactive		
CCCN1CCc2cc(O)cc3c2[C@H]1Cc1ccc(O)c(O)c1-3	inactive	inactive		inactive				3.01 µM (active)	
Cc1c2ccncc2c(C)c2c1[nH]c1ccccc12	inactive	inactive		inactive	1.85 µM (active)	inactive			1.17 µM (active)
C[N+]1(C)CCC(OC(=O)C(c2ccccc2)c2ccccc2)CC1					9.28 µM (active)				2.08 µM (active)
O=[N+]([O-])/C=C/c1ccc2c(c1)OCO2	inactive	inactive		inactive			7.52 µM (active)		
CNC(=O)OCC[N+](C)(C)C					inactive				
C[C@]12Cc3cn4c(nc3C=C1CCC1C2CC[C@@]2(C)[C@H]1CC[C@@]2(O)C#N)nc1ccccc14 (stereo partly specified)	inactive	inactive	13 µM (active)	inactive	3.7 µM (active)	inactive	inactive		
Oc1ccc2c3c1O[C@H]1c4[nH]c5ccccc5c4C[C@@]4(O)C(C2)N(CC2CC2)CCC314 (stereo partly specified)	inactive	inactive		inactive		inactive	inactive		
COC(=O)N1CCN(C(=O)Cc2ccc(Cl)c(Cl)c2)C(CN2CCCC2)C1 (stereo unspecified)	inactive	inactive	inactive	inactive		inactive	inactive		inactive
CC1OC1P(=O)(O)O (stereo unspecified)					inactive				inactive
C[N+]1(C)C2CCC1CC(OC(=O)c1c[nH]c3ccccc13)C2 (stereo unspecified)	inactive	inactive	inactive	inactive		inactive	inactive		
O=C1CC[C@@]2(O)C3Cc4ccc(O)c5c4C2(CCN3CC2CC2)[C@H]1O5 (stereo partly specified)		inactive	inactive	inactive	inactive		inactive		inactive
CCn1cnc2c(Nc3cccc(Cl)c3)nc(N[C@@H]3CCCC[C@@H]3N)nc21	inactive	inactive		inactive	5.86 µM (active)		inactive		0.208 µM (active)
c1ccc2c(N3CCNCC3)cccc2c1	inactive	inactive		inactive	inactive	inactive	inactive	inactive	inactive
